The supplement of paper PMC4466140

Molecular target: AgAbp1
Test: SPOT peptide array binding signal intensity (averaged, normalized) (arbitrary units (background-subtracted, floor 0; scale differs between SH3 domains)); higher = stronger binding of the SH3 domain to the peptide
How it was run: (§1)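 E. coli BL21(DE3) was used to express GST-fused SH3 domains from four yeast species, which were then purified on glutathione Sepharose. These were incubated at 10 μg/ml in TBS-based blocking buffer overnight at 4°C on cellulose membranes carrying synthetic 15-mer peptides, in which cysteines were replaced by serines. Binding signal is the replicate average of normalized, background-subtracted spot intensity, in arbitrary units that differ between domains.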

Row | Binder | SPOT peptide array binding signal intensity
1 | PELAPKREAPKPPAN | 0.5

Molecular target: AgBbc1
Test: as above
How it was run: as §1

Row | Binder | SPOT peptide array binding signal intensity
2 | PELAPKREAPKPPAN | ≤ 0

Molecular target: AgBem1-D1
Test: as above
How it was run: as §1

Row | Binder | SPOT peptide array binding signal intensity
3 | PELAPKREAPKPPAN | 7.5

Molecular target: AgBzz1-D1
Test: as above
How it was run: as §1

Row | Binder | SPOT peptide array binding signal intensity
4 | PELAPKREAPKPPAN | 34.5

Molecular target: AgBzz1-D2
Test: as above
How it was run: as §1

Row | Binder | SPOT peptide array binding signal intensity
5 | PELAPKREAPKPPAN | 12

Molecular target: AgCyk3
Test: as above
How it was run: as §1

Row | Binder | SPOT peptide array binding signal intensity
6 | PELAPKREAPKPPAN | ≤ 0

Molecular target: AgFus1
Test: as above
How it was run: as §1

Row | Binder | SPOT peptide array binding signal intensity
7 | PELAPKREAPKPPAN | 0.5

Molecular target: AgHof1
Test: as above
How it was run: as §1

Row | Binder | SPOT peptide array binding signal intensity
8 | PELAPKREAPKPPAN | 2.5

Molecular target: AgHse1
Test: as above
How it was run: as §1

Row | Binder | SPOT peptide array binding signal intensity
9 | PELAPKREAPKPPAN | ≤ 0

Molecular target: AgLsb1
Test: as above
How it was run: as §1

Row | Binder | SPOT peptide array binding signal intensity
10 | PELAPKREAPKPPAN | ≤ 0

Molecular target: AgLsb4
Test: as above
How it was run: as §1

Row | Binder | SPOT peptide array binding signal intensity
11 | PELAPKREAPKPPAN | ≤ 0

Molecular target: AgMyo5
Test: as above
How it was run: as §1

Row | Binder | SPOT peptide array binding signal intensity
12 | PELAPKREAPKPPAN | 560

Molecular target: AgNbp2
Test: as above
How it was run: as §1

Row | Binder | SPOT peptide array binding signal intensity
13 | PELAPKREAPKPPAN | 564

Molecular target: AgRvs167
Test: as above
How it was run: as §1

Row | Binder | SPOT peptide array binding signal intensity
14 | PELAPKREAPKPPAN | 2.83

Molecular target: AgSho1
Test: as above
How it was run: as §1

Row | Binder | SPOT peptide array binding signal intensity
15 | PELAPKREAPKPPAN | ≤ 0

Molecular target: AgSla1-D1-D2
Test: as above
How it was run: as §1

Row | Binder | SPOT peptide array binding signal intensity
16 | PELAPKREAPKPPAN | ≤ 0

Molecular target: AgSla1-D3
Test: as above
How it was run: as §1

Row | Binder | SPOT peptide array binding signal intensity
17 | PELAPKREAPKPPAN | 3

Molecular target: CaAbp1-D1
Test: as above
How it was run: as §1

Row | Binder | SPOT peptide array binding signal intensity
18 | PELAPKREAPKPPAN | ≤ 0

Molecular target: CaAbp1-D2
Test: as above
How it was run: as §1

Row | Binder | SPOT peptide array binding signal intensity
19 | PELAPKREAPKPPAN | 3.5

Molecular target: CaBbc1
Test: as above
How it was run: as §1

Row | Binder | SPOT peptide array binding signal intensity
20 | PELAPKREAPKPPAN | 73.2

Molecular target: CaBem1-D1
Test: as above
How it was run: as §1

Row | Binder | SPOT peptide array binding signal intensity
21 | PELAPKREAPKPPAN | 1

Molecular target: CaBzz1-D1
Test: as above
How it was run: as §1

Row | Binder | SPOT peptide array binding signal intensity
22 | PELAPKREAPKPPAN | 652

Molecular target: CaBzz1-D2
Test: as above
How it was run: as §1

Row | Binder | SPOT peptide array binding signal intensity
23 | PELAPKREAPKPPAN | 265

Molecular target: CaCyk3
Test: as above
How it was run: as §1

Row | Binder | SPOT peptide array binding signal intensity
24 | PELAPKREAPKPPAN | ≤ 0

Molecular target: CaFus1
Test: as above
How it was run: as §1

Row | Binder | SPOT peptide array binding signal intensity
25 | PELAPKREAPKPPAN | 14

Molecular target: CaHof1
Test: as above
How it was run: as §1

Row | Binder | SPOT peptide array binding signal intensity
26 | PELAPKREAPKPPAN | ≤ 0

Molecular target: CaHse1
Test: as above
How it was run: as §1

Row | Binder | SPOT peptide array binding signal intensity
27 | PELAPKREAPKPPAN | 0.5

Molecular target: CaLsb1
Test: as above
How it was run: as §1

Row | Binder | SPOT peptide array binding signal intensity
28 | PELAPKREAPKPPAN | ≤ 0

Molecular target: CaLsb4
Test: as above
How it was run: as §1

Row | Binder | SPOT peptide array binding signal intensity
29 | PELAPKREAPKPPAN | ≤ 0

Molecular target: CaMyo5
Test: as above
How it was run: as §1

Row | Binder | SPOT peptide array binding signal intensity
30 | PELAPKREAPKPPAN | 1.5

Molecular target: CaNbp2
Test: as above
How it was run: as §1

Row | Binder | SPOT peptide array binding signal intensity
31 | PELAPKREAPKPPAN | 1020

Molecular target: CaRvs167
Test: as above
How it was run: as §1

Row | Binder | SPOT peptide array binding signal intensity
32 | PELAPKREAPKPPAN | 0.667

Molecular target: CaRvs167-3
Test: as above
How it was run: as §1

Row | Binder | SPOT peptide array binding signal intensity
33 | PELAPKREAPKPPAN | ≤ 0

Molecular target: CaSho1
Test: as above
How it was run: as §1

Row | Binder | SPOT peptide array binding signal intensity
34 | PELAPKREAPKPPAN | ≤ 0

Molecular target: CaSla1-D1-D2
Test: as above
How it was run: as §1

Row | Binder | SPOT peptide array binding signal intensity
35 | PELAPKREAPKPPAN | ≤ 0

Molecular target: CaSla1-D3
Test: as above
How it was run: as §1

Row | Binder | SPOT peptide array binding signal intensity
36 | PELAPKREAPKPPAN | 1

Molecular target: ScAbp1
Test: as above
How it was run: as §1

Row | Binder | SPOT peptide array binding signal intensity
37 | PELAPKREAPKPPAN | 1

Molecular target: ScBbc1
Test: as above
How it was run: as §1

Row | Binder | SPOT peptide array binding signal intensity
38 | PELAPKREAPKPPAN | 17

Molecular target: ScBem1-D1
Test: as above
How it was run: as §1

Row | Binder | SPOT peptide array binding signal intensity
39 | PELAPKREAPKPPAN | ≤ 0

Molecular target: ScBzz1-D1
Test: as above
How it was run: as §1

Row | Binder | SPOT peptide array binding signal intensity
40 | PELAPKREAPKPPAN | 91

Molecular target: ScBzz1-D2
Test: as above
How it was run: as §1

Row | Binder | SPOT peptide array binding signal intensity
41 | PELAPKREAPKPPAN | 10

Molecular target: ScCyk3
Test: as above
How it was run: as §1

Row | Binder | SPOT peptide array binding signal intensity
42 | PELAPKREAPKPPAN | ≤ 0

Molecular target: ScFus1
Test: as above
How it was run: as §1

Row | Binder | SPOT peptide array binding signal intensity
43 | PELAPKREAPKPPAN | ≤ 0

Molecular target: ScHof1
Test: as above
How it was run: as §1

Row | Binder | SPOT peptide array binding signal intensity
44 | PELAPKREAPKPPAN | ≤ 0

Molecular target: ScHse1
Test: as above
How it was run: as §1

Row | Binder | SPOT peptide array binding signal intensity
45 | PELAPKREAPKPPAN | ≤ 0

Molecular target: ScLsb1
Test: as above
How it was run: as §1

Row | Binder | SPOT peptide array binding signal intensity
46 | PELAPKREAPKPPAN | ≤ 0

Molecular target: ScLsb2
Test: as above
How it was run: as §1

Row | Binder | SPOT peptide array binding signal intensity
47 | PELAPKREAPKPPAN | 0.5

Molecular target: ScLsb3
Test: as above
How it was run: as §1

Row | Binder | SPOT peptide array binding signal intensity
48 | PELAPKREAPKPPAN | ≤ 0

Molecular target: ScLsb4
Test: as above
How it was run: as §1

Row | Binder | SPOT peptide array binding signal intensity
49 | PELAPKREAPKPPAN | ≤ 0

Molecular target: ScMyo3
Test: as above
How it was run: as §1

Row | Binder | SPOT peptide array binding signal intensity
50 | PELAPKREAPKPPAN | 1310

Molecular target: ScMyo5
Test: as above
How it was run: as §1

Row | Binder | SPOT peptide array binding signal intensity
51 | PELAPKREAPKPPAN | 906

Molecular target: ScNbp2
Test: as above
How it was run: as §1

Row | Binder | SPOT peptide array binding signal intensity
52 | PELAPKREAPKPPAN | 1560

Molecular target: ScPex13
Test: as above
How it was run: as §1

Row | Binder | SPOT peptide array binding signal intensity
53 | PELAPKREAPKPPAN | 5

Molecular target: ScRvs167
Test: as above
How it was run: as §1

Row | Binder | SPOT peptide array binding signal intensity
54 | PELAPKREAPKPPAN | ≤ 0

Molecular target: ScSho1
Test: as above
How it was run: as §1

Row | Binder | SPOT peptide array binding signal intensity
55 | PELAPKREAPKPPAN | ≤ 0

Molecular target: ScSla1-D1-D2
Test: as above
How it was run: as §1

Row | Binder | SPOT peptide array binding signal intensity
56 | PELAPKREAPKPPAN | ≤ 0

Molecular target: ScSla1-D3
Test: as above
How it was run: as §1

Row | Binder | SPOT peptide array binding signal intensity
57 | PELAPKREAPKPPAN | 4.5

Molecular target: SpAbp1-D1
Test: as above
How it was run: as §1

Row | Binder | SPOT peptide array binding signal intensity
58 | PELAPKREAPKPPAN | 5

Molecular target: SpBbc1
Test: as above
How it was run: as §1

Row | Binder | SPOT peptide array binding signal intensity
59 | PELAPKREAPKPPAN | ≤ 0

Molecular target: SpBzz1-D1
Test: as above
How it was run: as §1

Row | Binder | SPOT peptide array binding signal intensity
60 | PELAPKREAPKPPAN | 9

Molecular target: SpBzz1-D2
Test: as above
How it was run: as §1

Row | Binder | SPOT peptide array binding signal intensity
61 | PELAPKREAPKPPAN | 0.5

Molecular target: SpCyk3
Test: as above
How it was run: as §1

Row | Binder | SPOT peptide array binding signal intensity
62 | PELAPKREAPKPPAN | 1

Molecular target: SpHof1
Test: as above
How it was run: as §1

Row | Binder | SPOT peptide array binding signal intensity
63 | PELAPKREAPKPPAN | 0.5

Molecular target: SpHof1-2
Test: as above
How it was run: as §1

Row | Binder | SPOT peptide array binding signal intensity
64 | PELAPKREAPKPPAN | 1.5

Molecular target: SpHof1-3
Test: as above
How it was run: as §1

Row | Binder | SPOT peptide array binding signal intensity
65 | PELAPKREAPKPPAN | 1

Molecular target: SpHse1
Test: as above
How it was run: as §1

Row | Binder | SPOT peptide array binding signal intensity
66 | PELAPKREAPKPPAN | 7.5

Molecular target: SpLsb1
Test: as above
How it was run: as §1

Row | Binder | SPOT peptide array binding signal intensity
67 | PELAPKREAPKPPAN | ≤ 0

Molecular target: SpLsb4
Test: as above
How it was run: as §1

Row | Binder | SPOT peptide array binding signal intensity
68 | PELAPKREAPKPPAN | ≤ 0

Molecular target: SpMyo1
Test: as above
How it was run: as §1

Row | Binder | SPOT peptide array binding signal intensity
69 | PELAPKREAPKPPAN | 1220

Molecular target: SpNbp2
Test: as above
How it was run: as §1

Row | Binder | SPOT peptide array binding signal intensity
70 | PELAPKREAPKPPAN | ≤ 0

Molecular target: SpPex13
Test: as above
How it was run: as §1

Row | Binder | SPOT peptide array binding signal intensity
71 | PELAPKREAPKPPAN | ≤ 0

Molecular target: SpRvs167
Test: as above
How it was run: as §1

Row | Binder | SPOT peptide array binding signal intensity
72 | PELAPKREAPKPPAN | ≤ 0

Molecular target: SpSla1-D1-D2
Test: as above
How it was run: as §1

Row | Binder | SPOT peptide array binding signal intensity
73 | PELAPKREAPKPPAN | ≤ 0

Molecular target: SpSla1-D3
Test: as above
How it was run: as §1

Row | Binder | SPOT peptide array binding signal intensity
74 | PELAPKREAPKPPAN | ≤ 0
